# Compound activity deposited in PubChem BioAssay by National Center for Advancing Translational Sciences (NCATS).
# Pf growth 96h – P. falciparum growth inhibition at 96 hour, primary screen for plastid delayed-death inhibitors. Potency, µM (highest dose often 28.7 µM), for the others: at the top dose activity change, negative = inhibition, most hits filed as inhibitors. 6.9% of 320,000 active. P. falciparum luciferase reporter growth, 96 h; also: % is scaled to controls: 0 for no effect and ±100 for the full control effect
#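 Parasite growth measured via integrated firefly luciferase reporter in P. falciparum. Infected erythrocytes at 2% hematocrit, 0.05% parasitemia final were treated 96 hours at 37 C under 5% CO2, and luminescence was read.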
# SARS PLpro yeast – blocks SARS-CoV papain-like protease in a yeast assay; AID 485353; 0.19% of 330,000 active; Potency, µM (top dose mostly 32.9 µM), for inactives: at the top dose activity, positive = growth rescue, hits mostly activators; S. cerevisiae expressing SARS-CoV PLpro, growth rescue; calls by dose curve; also: 0% is about no effect; nearly all actives have a fitted effect of over 55% in size
# NS1 inh – influenza NS1 inhibition; Potency, µM (series often up to 46.1 µM), inactives show at the highest dose activity, positive = more growth; 0.4% of 270,000 active; AID 2326; calls by dose curve; also: actives are rising curves; nearly all actives have a fitted effect of over 50% in size
#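 Read-out: OD600 growth recovery of NS1-expressing budding yeast. Cells grown overnight at 30C in -URA glucose medium, washed, resuspended and diluted 1:100 in 2% galactose assay medium, pH 6.0. Same strain lacking NS1 served as positive control.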
# Pf growth 48h – P. falciparum growth inhibition at 48 hours (one generation). AID 504832. Potency, µM (highest dose often 28.7 µM), inactives show at the highest dose activity change, negative = inhibition, usual class: inhibitors. 5.9% of 310,000 active. P. falciparum luciferase growth in erythrocytes, 48 h; also: % is scaled to controls: 0 for no effect and ±100 for the full control effect
#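 Luciferase-expressing parasites in RBCs, 2% Hct / 0.1% parasitemia final; RPMI 1640 + 0.5% Albumax; 37 C, 5% CO2, one generation; luminescence read-out, lower signal = inhibition.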
# * = called active by the depositor; ? = inconclusive; / = no result given. Only some compounds are listed: those with a hit (about 10% of all), similar ones and a draw of the others. Unless noted, calls follow the shape of the dose curve; as a rule, active = well fitted inhibition curve with a large enough effect; inconclusive = small, poorly fitted or top-dose-only effect, or another doubt; inactive = no such curve, though single readings can be large or run the other way. Potency is read from the fitted curve at half-maximal effect.
SMILES,Pf growth 96h,SARS PLpro yeast,NS1 inh,Pf growth 48h
Cc1[nH]c2ccc(F)cc2c1CCN(Cc1cccnc1)C(=S)Nc1ccc(F)cc1,7.4µM*,-1%,/,4.1µM*
COc1cccc(NC(=O)N(CCCN2CCOCC2)C(C)c2cc3cccc(OC)c3o2)c1 (stereo not drawn),?,-1%,-8%,?
Cc1ccc(-n2nnc3c(=O)n(CC(=O)N4CCCC4)cnc32)cc1,50%,1%,1%,19%
COc1ccc(/C=N/NC(=O)c2c(C)nc3ccccn23)cc1[N+](=O)[O-],29%,1%,-5%,?
CCOC(=O)c1ccc(-n2c(C)ccc2C)cc1,7.4µM*,7%,8%,-23%
COc1ccc2cc(C(=O)NCc3ccco3)c(=Nc3ccc(C(=O)O)cc3)oc2c1,?,-6%,-6%,10µM*
CCCCC(=O)OC1CCC2C3CCc4cc(O)ccc4C3CC[C@]12C (stereo partly drawn),-18%,/,/,-18%
Cc1ccc(-n2c(SCc3ccc(C(=O)O)cc3)nnc2-c2ccncc2)cc1,-11%,0%,2%,6%
Cc1ccc(NC(=O)C(c2ccccc2)C2CCCC2)cc1 (stereo not drawn),?,-19%,-11%,-26%
CC(C)[C@H](NC(=O)OCc1ccccc1)C(=O)OCC(=O)N1CCN(c2ccccc2)CC1,?,4%,/,1%
N#C/C(=C\c1ccc(O)c([N+](=O)[O-])c1)c1nc2ccccc2s1,?,-4%,/,-15%
CC(C)(C)C1c2[nH]c3ccccc3c2CCN1CCCn1cccn1 (stereo not drawn),5.9µM*,1%,3%,?
N=c1c(C(=O)NCc2ccc(F)cc2)cc2c(=O)n3ccccc3nc2n1CCCN1CCOCC1,2.6µM*,?,2%,1.7µM*
O=C(Nc1cnn(Cc2ccc(F)cc2)c1)c1cc(-c2ccc(Br)cc2)on1,/,/,-10%,/
COc1ccccc1NC(=O)CSCc1cc(=O)n2ccsc2n1,-10%,0%,-4%,5%
CSc1ccccc1NC(=O)Nc1cccc2ccccc12,1%,0%,16%,-4%
CCOc1ccc(CC2S/C(=N/c3ccccn3)NC2=O)cc1 (stereo not drawn),80%,2%,2%,15µM*
O=C(/C=C/c1ccccc1)N1CCC(Cc2ccccc2)CC1,8.3µM*,-6%,-75%,?
Cc1cccc(C)c1Nc1nnc(SCC(=O)NC2CCS(=O)(=O)C2)s1 (stereo not drawn),-12%,21%,13%,0%
CC(C)(C)c1ccc(Cn2nnc3c(=O)[nH]c(C4CCN(C(=O)c5ccco5)CC4)nc32)cc1,-2%,0%,?,6.6µM*
COc1nccnc1NS(=O)(=O)c1ccc(N)cc1,?,1%,6%,8%
CCOc1ccc(N2C(=O)/C(=C/c3ccco3)N(C)C2=S)cc1,2.1µM*,3%,19%,8%
COC(=O)[C@@]12CCCN1[C@H](c1ccc(-c3ccc(OC)cc3)c(OC)c1)[C@H]1C(=O)N(C)C(=O)[C@H]12,?,-1%,/,8.3µM*
COc1cccc2c1C(=O)c1c(O)c3c(c(O)c1C2=O)C[C@@](O)(C(=O)CO)C[C@@H]3OC1CC(N)C(O)C(C)O1 (stereo partly drawn),0.067µM*,/,/,0.43µM*
CCCCNC(=O)C(C)N(CCN(C)C)C(=O)CCCN1C(=O)NC(c2ccc([N+](=O)[O-])cc2)C(C(=O)OCc2ccccc2)=C1C (stereo not drawn),/,11%,/,/
SMILES,Pf growth 96h,SARS PLpro yeast,NS1 inh,Pf growth 48h
CCCCOc1ccccc1NC(=O)CC1Nc2ccccc2NC1=O (stereo not drawn),-6%,11%,-58%,1.7µM*
COc1ccc(CNCCc2c(C)[nH]c3ccc(OC(F)(F)F)cc23)c(OC)c1,?,1%,6%,5.2µM*
Cc1cccc(NCc2cc(Cl)cc(Cl)c2O)n1,-1%,-64%,-24%,10µM*
CCCn1c(CCNC(=O)c2ccco2)nc2ccccc21,15%,-3%,-6%,13%
COc1ccc(CCNC(=O)C2CCCN(c3ncnc4c3nc3n4CCCCC3)C2)c(OC)c1 (stereo not drawn),?,-3%,-8%,?
CN(C)CCNC(=O)c1onc(CSc2ccc(F)c(F)c2)c1C(=O)NCCN(C)C,6.6µM*,-3%,-7%,8.3µM*
CN1CC(c2ccc(Cl)c(Cl)c2)[C@@]2(COc3ccccc3C2=O)[C@@]12C(=O)Nc1ccccc12 (stereo partly drawn),2.1µM*,2%,-2%,3.3µM*
O=C(c1ccccc1Cl)N1CCN(C(=O)C2CCCO2)CC1 (stereo not drawn),34%,1%,/,?
COc1ccccc1CN1CCC(n2nccc2NC(=O)CCOc2ccccc2)CC1,16%,1%,6%,-16%
Cc1sc(NC(=O)c2ccco2)c(C(c2ccccc2)N2CCC(C)CC2)c1C (stereo not drawn),?,3%,/,5.2µM*
CCNc1nc(OC)nc(Oc2ccc(C(=O)OC)cc2)n1,/,-9%,-13%,?
C=C(C)CN(CC)c1nc(N)c2c(N)nc3c(c2c1C#N)CC(=O)N3C12CC3CC(CC(C3)C1)C2,0.93µM*,-3%,13%,/
CCc1nnc(NC(=O)c2ccc(F)c(S(=O)(=O)N3CCCCC3)c2)s1,12µM*,-5%,13%,8%
CC1CCCN(C(=O)C(C)Sc2nc(-c3ccccc3)cc(C(F)(F)F)n2)C1 (stereo not drawn),/,-24%,3%,2.6µM*
COc1cc(O)c(C(CC(=O)N2CCCC2)c2ccc(N(C)C)cc2)c(OC)c1 (stereo not drawn),-24%,2%,-17%,?
O=c1c2nncn2c2cc(C(F)(F)F)ccc2n1CCNc1ncc(C(F)(F)F)cc1Cl,?,0%,-3%,?
Cc1nn(Cc2ccc(Cl)cc2)c(C)c1NC(=O)CSc1nc2c(c(C(F)(F)F)n1)CCc1ccccc1-2,4.7µM*,2%,23%,?
Cc1onc(-c2ccc(Cl)cc2)c1-c1ccnc(SCC(=O)Nc2cc(Cl)cc(Cl)c2)n1,?,0%,14%,?
Nc1ccc(-c2nc3c(ccc4ccccc43)[nH]2)cc1,6%,?,-36%,?
Cc1c(C)c2ccc(OC(C)C(=O)N3CC[C@@]4(O)CCCC[C@H]4C3)cc2oc1=O (stereo partly drawn),9.3µM*,-2%,12%,12%
CCCCCCN(C(=O)CCCCCN1C(=O)NC(c2ccc(Cl)cc2)C(C(=O)OCc2ccccc2)=C1C)C(C(=O)NCCCC)c1ccc(OCC(=O)OC)c(C(=O)OC)c1 (stereo not drawn),?,-12%,13%,7.4µM*
O=C(Nc1ccccc1F)C1CCN(S(=O)(=O)c2cccc3nonc23)CC1,0%,2%,27%,1%
N#Cc1ccc(C(=O)OCC(=O)Nc2cccc(S(=O)(=O)NC3=NCCC3)c2)cc1,/,-6%,/,/
C#Cc1ccc([C@H]2C=C(C(=O)Nc3ccccc3)O[C@@H](OCc3ccc(CO)cc3)C2)cc1,7.4µM*,-1%,-36%,7.4µM*
CC(=O)c1cccc(NC(=S)NCCCCc2ccccc2)c1,9.3µM*,7%,-11%,-22%
O=C1NC(c2ccc(Br)cc2)Nc2ccccc21 (stereo not drawn),99%,-9%,6%,3%
CCOc1ccccc1OCCCC(=O)NNC(=O)c1ccc(F)cc1,/,4%,/,/
CCN(CC(=O)Nc1ccc(NC(C)=O)cc1)C(=O)CCCSc1nc2ccccc2[nH]1,-8%,-1%,/,2%
